Tb PFK block: inhibitors of T. brucei phosphofructokinase. T. brucei PFK, ADP-Glo luminescence. Potency, µM (highest dose often 57.5 µM), without a hit: at the highest dose activity, negative = inhibition, most hits filed as inhibitors. 0.17% of 330,000 active;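 also: 0% = uninhibited 1x PFK enzyme wells and -100% = no-enzyme wells; nearly all actives have a fitted effect of over 60% in size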
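In TEA buffer at pH 8.0 with 5 mM MgCl2, enzyme (1.25 nM) converted F6P (0.5 mM) and ATP (0.1 mM) for 45 min at room temperature. ADP product was read by luciferase luminescence.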
PGK inhibitor: T. brucei PGK inhibition | PGK/GAPDH coupled, Kinase-Glo luminescence, 60 min | Potency, µM (doses to about 57.5 µM), for inactives: top-dose activity change, negative = inhibition, hits mostly inhibitors | 0.043% of 380,000 active | AID 602233; also: nearly all actives have a fitted effect of over 60% in size
Target sequence (P07378 whole entry, looked up): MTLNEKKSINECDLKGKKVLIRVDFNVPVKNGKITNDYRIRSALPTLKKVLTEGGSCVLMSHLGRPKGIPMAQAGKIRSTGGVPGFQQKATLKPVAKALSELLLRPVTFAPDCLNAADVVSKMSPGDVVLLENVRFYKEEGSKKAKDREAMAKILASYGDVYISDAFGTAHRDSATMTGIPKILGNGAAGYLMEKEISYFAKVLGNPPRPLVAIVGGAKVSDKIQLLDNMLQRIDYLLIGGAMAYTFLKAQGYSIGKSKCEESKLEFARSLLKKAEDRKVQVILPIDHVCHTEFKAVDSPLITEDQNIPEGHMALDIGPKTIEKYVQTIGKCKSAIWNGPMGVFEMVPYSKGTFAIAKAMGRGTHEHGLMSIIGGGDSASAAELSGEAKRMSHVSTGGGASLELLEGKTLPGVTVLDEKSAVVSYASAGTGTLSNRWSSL
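Recombinant glycosomal PGK reaction used 1,3-bisphosphoglycerate generated in-well by GAPDH (100nM final) in 100mM TEA pH 7.6, 5mM MgCl2, 0.01% Tween-20. After 60 minutes at room temperature, ATP was read by Kinase-Glo Plus luminescence end-point.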
Chronic BCR inh: inhibitors of chronic active B-cell receptor signaling; Potency, µM (titrated, usually from 46.1 µM), for inactives: at the top dose activity change, negative = inhibition, actives largely listed as inhibitors; ABC-DLBCL IkBa-CBG/CBR reporter, luminescence ratio, 4 h; AID 493014; 0.05% of 340,000 active; active = well fitted inhibition curve with a large enough effect in the signal ratio, with a control signal flat, not every such curve was filed as active; inconclusive = small, poorly fitted or top-dose-only effect, or effect the other way, or a change in a side signal; the % refers to the signal ratio;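 also: plate controls were basal doxycycline-induced cells for no effect and cells given 10 µM MG132 for full effect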
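Doxycycline induced both beetle luciferases in TMD8 lymphoma cells; IKK-driven degradation limits the IkappaBalpha-fused green signal, while red luminescence normalises for cell number and nonspecific effects. Compounds tested up to 46 uM, 4 hrs.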
USP2a block: blocks human ubiquitin-specific protease USP2a; USP2 core, Ub-CHOP2 coupled fluorogenic reporter, 485/531; Potency, µM (titrated, usually from 38.3 µM), for inactives: at the highest dose activity change, negative = inhibition, usual class: inhibitors; 0.01% of 330,000 active;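 also: plate controls were DMSO wells for no effect and full inhibition by NEM control for full effect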
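Deubiquitinase activity read as fluorescence (485/531 nm) after Ub-CHOP2 cleavage activates the enterokinase reporter on its substrate; USP2 core 10nM, Ub-CHOP2 and substrate 25nM each, 30min compound preincubation then 60min RT; data normalized to NEM, curves fitted.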
RGS4 inh: human RGS4 inhibition; Transcreener GDP fluorescence polarization, RGS4-accelerated GTP hydrolysis; Potency, µM (highest dose often 114 µM), for inactives: at the top dose activity change, negative = inhibition, most hits filed as inhibitors; 0.039% of 390,000 active; AID 504845; also: nearly all actives have a fitted effect of over 75% in size
Target sequence (P49798 whole entry, looked up): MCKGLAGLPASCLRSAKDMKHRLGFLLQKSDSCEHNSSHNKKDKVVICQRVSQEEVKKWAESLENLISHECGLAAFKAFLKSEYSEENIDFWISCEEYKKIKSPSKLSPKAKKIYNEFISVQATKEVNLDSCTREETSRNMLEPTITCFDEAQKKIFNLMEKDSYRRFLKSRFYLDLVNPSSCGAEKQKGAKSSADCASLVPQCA
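MLSMR compounds (23 nl, pin-transferred) preincubated 10 min at room temperature with a 500nM (2x) first reagent, then RGS4 at 900nM (2x) plus Transcreener GDP mix added; fluorescence polarization (620/688 nm) read before and after 90 min at 30 °C.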
* = called active by the depositor; i = inactive; ? = inconclusive; . = no result shown; ! = a repeat was not active; [ ] = dose if it differs, or a comment. This is a sample that favours compounds with a hit; in the whole collection about 0.25% have one here. Unless noted, calls follow the shape of the dose curve; as a rule, active = well fitted curve in the direction sought with a large enough effect; inconclusive = small, poorly fitted or top-dose-only effect, or another doubt; inactive = no such curve, though single readings can be large; an effect the other way counts as inactive or inconclusive. Unless noted, % is scaled to controls: 0 for no effect and ±100 for the full control effect; potency is read from the fitted curve at half-maximal effect.

SMILES | Tb PFK block | PGK inhibitor | Chronic BCR inh | USP2a block | RGS4 inh
COc1cc(NC(=O)N2CCNC2=O)cc(C(=O)Nc2cccc(C(F)(F)F)c2)c1 | -10% | i | 18µM* | 0% | -24%
CC(=O)c1ccc(-c2c(C3C4C=CCCC4(C)C(=O)N3Cc3ccccc3)ccc3ccccc23)cc1 (stereo not drawn) | . | . | . | . | 0%
O=C(Nc1nc2ccccc2[nH]1)c1ccc(F)cc1 | -10% | -4% | ? | 2% | 5%
COc1ccc(-c2nn(-c3ccccc3)cc2/C=C2/SC(=S)N(CCC(=O)O)C2=O)cc1 | 0% | 20µM* | ? | -2% | ?
NC(=O)c1cc2ccccc2o/c1=N/NC(=O)c1cccs1 | ? | -7% | ? | 1% | -37%
Cc1ccc(N2C(=O)NC(=O)/C(=C/c3cnn(-c4ccc(C)cc4)c3)C2=O)cc1 | 1% | i | 10% | 1% | -36%
O=C1C(=Cc2ccc(Br)o2)C(=O)c2ccccc21 | ? | 7.9µM* | 0% | -25% | ?
O=C(Nc1nc2ccccc2[nH]1)c1ccccc1F | ? | 8.9µM* | ? | 4% | -14%
CN(C)S(=O)(=O)c1cccc(-n2sc3ccccc3c2=O)c1 | 13µM* | -13% | ? | -3% | -124%
Cc1ccc(C(=O)O)cc1-c1ccc(C=C2C(=O)c3ccccc3C2=O)o1 | ? | ? | ? | 1% | ?
CC(C)(C)OC(=O)NC(Cc1ccccc1)C(=O)NC1COC2CC(n3ccc(=O)[nH]c3=O)OC12 (stereo not drawn) | . | . | . | . | -6%
CCN1CCN(Cc2ccc(NC(=O)c3cc(NC(=O)N4CCNC4=O)cc(OC)c3)cc2C(F)(F)F)CC1 | -12% | 10% | ? | -17% | -9%
CCc1ccccc1NC(=S)N=Nc1c(O)n(C)c2ccc(S(=O)(=O)N3CCOCC3)cc12 | -3% | -3% | 18µM* | -5% | -28%
O=C(Nc1ccc2c(c1)C(=O)NC2=O)c1ccccc1 | -26% | -4% | ? | 3% | 3%
COC(=O)C1=C[C@@H](C(=O)OC)C2C3=C(C(=O)[C@@]2(C)NC(=O)c2ccccc2)[C@H](c2ccccc2)n2c(=O)n(-c4ccccc4)c(=O)n2[C@@H]3C1 (stereo partly drawn) | . | . | . | . | 12%
C/C=C1\COC(C(=O)NCCN2CCOCC2)(C(F)(F)F)C=C1C=C(C)C (stereo not drawn) | . | . | . | . | 29%
Cc1cc2c(C(C)C)c(O)c(O)c(C=O)c2c(O)c1-c1c(C)cc2c(C(C)C)c(O)c(O)c(C=O)c2c1O | ? | . | ? | 5.6µM* | 4.2µM*
CCc1c2c(nc3ccc4c(c13)OCCO4)-c1nc3ccccc3c(=O)n1C2 | . | . | . | . | 33%
CC(C)(C)c1ccc(S(=O)(=O)/C=C/C#N)cc1 | . | . | . | . | 2.1µM*
CCCCC/C=C\C/C=C\C/C=C\CC1OC1CCCC(=O)O (stereo not drawn) | . | . | . | . | 38µM*
COc1ccc2c(CN(C)c3ccccc3)cc(=O)oc2c1 | -8% | 1% | 15µM* | 0% | 33%
CCCCCC(=O)Nc1cc(S(=O)(=O)N2CCCCC2)ccc1N1CCCCC1 | . | -12% | . | . | 23%
C[C@H](C(=O)OCO/N=[N+](\[O-])N1CCCC1)c1cccc2ccccc12 | . | . | . | . | -14%
COC(=O)CCC(=O)OC1(C)C(=O)C2=CN(Cc3ccc(OC)cc3)C(c3ccc(OC)cc3)=CC2=C(Br)C1=O (stereo not drawn) | . | -3% | . | . | ?
Cc1ccc(C)c(S(=O)(=O)N2CCN(C(=O)/C=C/c3ccco3)CC2)c1 | ? | -12% | -1% | 22µM* | ?
SMILES | Tb PFK block | PGK inhibitor | Chronic BCR inh | USP2a block | RGS4 inh
Cc1cccc(CNC(=O)Cc2csc3ccccc23)c1 | . | . | . | . | 2%
CCCCC(=O)N1C/C=C\C(c2ccc(OC)cc2)N(Cc2ccc(F)cc2)C(=O)C1Cc1ccccc1 (stereo not drawn) | . | . | . | . | -17%
CCC1CC=CC2C1C(=O)N(Cc1ccccc1)C2c1ccc(OC)c(Cl)c1 (stereo not drawn) | . | . | . | . | 14%
COc1ccc(/C=N/NC(=O)c2ccc(CSc3nc(C)cc(C)n3)cc2)cc1O | 0% | -7% | 16µM* | 2% | 9%
Cc1ccc(S(=O)(=O)N2CCN(C(=O)/C=C/c3ccco3)CC2)cc1 | -27% | -18% | -1% | 0% | -6%
COc1ccc(C2C3C=CCC(c4cccc(/C=C/c5ccccc5)c4)C3C(=O)N2Cc2ccccc2)cc1Cl (stereo not drawn) | . | . | . | . | 0%
CCOc1cc(/C=N/NC(=O)c2ccccc2OCc2ccc(F)cc2)ccc1O | 1% | 2% | ? | -5% | 8%
COc1ccc(C2C3C=CCCC3(C)C(=O)N2Cc2ccccc2)cc1Cl (stereo not drawn) | . | . | . | . | 8%
COc1cc(/C=C2\OC(=O)c3c(OC)cccc32)ccc1O | 1% | -3% | 9.2µM* | 2% | 18%
C=Cc1c(C)c2cc3[nH]c(cc4nc(cc5nc(cc1[nH]2)C(C)=C5CCC(=O)O)C(CCC(=O)O)=C4C)c(C)c3C=C | ? | 10µM* | ? | 0% | 9.5µM*!
Nc1c(S(=O)(=O)O)cc(NC(=O)c2ccccc2)c2c1C(=O)c1ccccc1C2=O | -6% | . | 11% | -9% | ?
O=C(Oc1c(Cl)cc(Cl)c2cccnc12)c1cccc([N+](=O)[O-])c1 | -6% | -3% | 21µM* | 4% | -23%
CC1=C/C(=C\c2ccc(Br)o2)C(=O)O1 | ? | 10µM* | 0% | 5% | -5%
CCCCCC(=O)Nc1cc(S(=O)(=O)O)cc2cc(S(=O)(=O)O)cc(O)c12 | . | 1.1µM* | . | . | 7%
CN(Cc1ccccc1)C(=O)COC(=O)/C=C/c1ccco1 | -14% | -25% | ? | 3% | -21%
C=CCn1c(SCC)nc2sc3c(c2c1=O)CCc1ccccc1-3 | 7% | -7% | 11% | 4% | 15%
CCOC(=O)N(CC)OC(=O)Nc1ccc(Cl)cc1 | -10% | -1% | ? | 3% | -48%
Cc1cc(Cl)ccc1OCCCC(=O)NO | 13µM* | -1% | ? | 1% | 21%
O=C(NCC1COCCO1)c1ccc2nc(Cc3cccc(Cl)c3)oc2c1 (stereo not drawn) | 15µM* | -7% | -2% | 0% | 12%
O=C(O)C(c1ccccc1)N1C(=O)/C(=C\c2ccc(-c3ccccc3Cl)o2)SC1=S (stereo not drawn) | -23% | 11µM* | ? | ? | ?
COc1cccc(/C=N/NC(=O)c2cc3c(OC)ccc(OC)c3[nH]2)c1O | -1% | -5% | 3.2µM* | -8% | 0%
CCC(=O)OC1(C)C(=O)C2=COC(c3ccc(OC)cc3)=CC2=C(Br)C1=O (stereo not drawn) | -4% | 20µM* | ? | 1% | ?
